Experimental data published in PubChem BioAssay AID932 (The Scripps Research Institute Molecular Screening Center, 2007).
Out of some 200,000 compounds screened, about 5,100 (2.5%) were called active. This is one part of a sample in which actives are shown more often than they occur. Values without a mark were called inactive.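 Rule for the calls: active = activation above the screen-wide mean activation plus 3 SD (cut at about 130% in these data); inactive = the rest.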

Experiment: potentiators of IFN-gamma driven STAT1 reporter – cell-based, HTS, luciferase reporter, primary screen (AID 932);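 note: raw ratio to IFN-gamma control signal so 100% means no change and 0% no light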
Settings: NIH 3T3 STAT1-luciferase reporter, luminescence, at 5.5 µM, hits give high values, 100% = IFN-gamma alone, no compound

Compound	activation (% of control)
Cc1[nH]nc(SCC(=O)NCC(C)C)c1[N+](=O)[O-]	102%
[O-][n+]1onc2c1CCc1[nH]c(-c3ccccc3)nc1-2	101%
CCc1ccc(C2C(C#N)=C(N)N(N(C)C)C3=C2C(=O)CCC3)s1 (stereo not drawn)	105%
CC(C)CNC(=S)NC(=O)c1ccc(Cl)cc1	136% (active)
Cn1c(=O)c2c(ncn2CCc2ccccc2)n(C)c1=O	101%
O=C(C1=C[C@H](c2coc3ccccc3c2=O)C[C@H](OCc2ccc(CO)cc2)O1)N1CCOCC1	102%
COc1ccc(N2CCN(C(=S)Nc3ccc(S(N)(=O)=O)cc3)CC2)cc1	89.8%
C=CCSc1nc2ccccc2[nH]1	109%
CCN(c1ccc(NC(=O)COC(=O)CCc2nc3ccccc3n2-c2ccccc2)cc1)C(C)C	99.5%
CCNc1nc(NC(C)C)nc(N2CC(=O)N(CC(=O)OCC)C2=N)n1	93.2%
O=C(Nc1ccccc1)c1nnsc1S(=O)(=O)c1ccc(Cl)cc1	90%
Cc1nn(C)c(C)c1CN(C(=O)CCc1nnc(Cc2c[nH]c3ccccc23)o1)C(C)C	99.9%
COc1ccc(C(=O)Nc2nncs2)c(OC)c1	131% (active)
COC(=O)c1ccc(NC(=O)c2ccco2)cc1	124%
O=C1Nc2cc(Cl)c(Cl)cc2N(O)N1c1ccccc1Cl	82.7%
c1c2c(cc3sc(N4CCCCC4)nc13)OCCO2	56.4%
CCOc1ccc(C(C)=O)cc1COC(=O)c1cnc(Cl)c(Cl)c1	101%
COc1ccccc1C(=O)CSc1cccc[n+]1[O-]	105%
c1ccc(-c2noc(-c3cccs3)n2)nc1	104%
COc1cc(/C=C2/C(=O)ON=C2C)ccc1OCc1cccc(F)c1	128%
CNc1nc(Nc2ccc(C)c(Cl)c2)nc(N)c1[N+](=O)[O-]	142% (active)
O=C(Nc1nc2ccc(S(=O)(=O)N3CCCC3)cc2s1)C1CCCO1 (stereo not drawn)	95.5%
Cc1ccc(NC(=O)CSc2nnc(COc3ccccc3C)o2)cc1	103%
CSCCC(=O)N1CCCC(CNC(=O)c2ccccc2Cl)C1 (stereo not drawn)	96.7%
O=c1oc2ccccc2cc1-c1csc(Nc2ccc(O)cc2)n1	117%

Compound	activation (% of control)
COc1ccc(N=Cc2c(O)[nH]c3ccccc23)cc1OC	145% (active)
COc1ccccc1Cn1c(C)nnc1-c1cnn(C)c1N	93.2%
CCOc1ccc2nc(SC(CC)C(=O)Nc3cc(C)on3)sc2c1 (stereo not drawn)	86.5%
CC(C)C(=O)Nc1cccc(NC(=O)c2ccc([N+](=O)[O-])cc2Cl)c1	112%
COc1ccc(-c2csc(N3CCN(Cc4ccc5c(c4)OCO5)CC3)n2)cc1	101%
CCN1CCN(C(C(=O)NC2CCCC2)c2cc3c(cc2[N+](=O)[O-])OCO3)CC1 (stereo not drawn)	107%
C=CCN(c1ccc(Cl)cc1)S(=O)(=O)c1cccc(C(=O)OCC(=O)N(C)C)c1	97.2%
CC(=O)Nc1ccc(CN2CCN(Cc3ccc(F)c(F)c3)C(CCO)C2)cc1 (stereo not drawn)	100%
O=C1c2ccccc2NC(c2ccc(-c3cccc(Cl)c3)o2)N1O (stereo not drawn)	132% (active)
N#Cc1ccccc1NC(=O)c1cccc(COc2ccc(Cl)cc2Cl)c1	132% (active)
O=C(Nc1ccc2c(c1)CCC2)c1ccc(Br)s1	165% (active)
O=C(Nc1ccn(Cc2ccccc2)n1)c1cccc(F)c1	131% (active)
CC(C)CCN1CCN(Cc2ccc(C(F)(F)F)cc2)CC1CCO (stereo not drawn)	100%
CC(C)c1ccc(C(=O)NCCCc2ccccc2)cc1	131% (active)
COC(=O)CSc1nc(C)c2ccc(OC)cc2n1	108%
CC(C)(C)NC(=O)NC(=O)COC(=O)Cc1ccc(Cl)cc1Cl	103%
COc1ccc(CCNC(=O)c2ccc(CS(=O)(=O)c3ccc(Br)cc3)o2)cc1OC	84.6%
c1ccc(CCc2nc(-c3ccncc3)no2)cc1	117%
Cc1ccc(Cc2nc(-c3cccc(C)c3)no2)cc1	115%
COc1cc(SC)ccc1C(=O)Nc1nc(C)cs1	12.9%
CC(=O)Nc1ccc(S(=O)(=O)Nc2nccc(/C=C/c3ccccc3F)n2)cc1	98.1%
O=c1c2ccccc2nc(N/N=C/c2ccccc2)n1O	113%
Cc1occc1C(=O)Nc1nnc(C2CCCCC2)s1	107%
COc1ccc(-n2cnc3cc(C(=O)NC4CCCC4)ccc32)cc1	110%
Nc1ncc(-c2cc3ccccc3oc2=O)s1	166% (active)

Compound	activation (% of control)
Cc1nc2nc[nH]n2c(=O)c1C/C=C/c1ccccc1	102%
COc1ccc(-c2nn(-c3ccccc3)cc2/C=C\C(=O)Nc2ccc(C(=O)O)cc2)cc1	103%
Cc1c(C(=O)NCc2ccccc2)cnn1-c1ccccc1	101%
COCc1c(C(=O)OCc2c(C)noc2C)oc2ccccc12	100%
Cc1ccc(NC(=O)c2c(NC(=O)CCC(=O)O)sc3c2CCCCC3)cc1	105%
Nc1ccc(C(=O)NCc2ccccc2)cc1	100%
O=C(c1cnn2ccccc12)N1CCc2ccccc21	136% (active)
Cc1cccc(NC(=S)N(CCN(C)C)C(C)c2ccco2)c1 (stereo not drawn)	97.6%
Cc1nc2ccccc2cc1C(=O)N/N=C/c1ccc([N+](=O)[O-])cc1	93.6%
OCCC1CN(Cc2cnc(-c3ccccc3)s2)CCN1CCc1ccccc1 (stereo not drawn)	100%
S=C(c1ccc(-c2ccccc2)o1)N1CCCCC1	138% (active)
CCSc1sc(CC)cc1C=O	107%
CCCn1c(SCC(=O)Nc2ccc(C)c(S(=O)(=O)N3CCOCC3)c2)n[nH]c1=O	90.6%
CC1CCCN(c2ccc(C(=O)NCCc3ccccc3)cn2)C1 (stereo not drawn)	147% (active)
O=C(Cc1c(F)cccc1Cl)Nc1ccc(-n2cnnn2)cc1	98.6%
CC(=O)c1sc(NC(=O)CCCOc2ccccc2C)nc1C	105%
COc1cc(C(=O)OCc2ccc([N+](=O)[O-])cc2)cc(OC)c1OC	104%
COc1ccc(NC(=S)Nc2ccccc2Cl)cn1	88.6%
C=CCn1c(C)cc(C2=NNC(=NCC)SC2)c1C	15.6%
COc1cc(NC(=O)c2cccs2)ccc1NC(=O)c1ccccc1Cl	109%
CCN(CCn1cccn1)Cc1cn[nH]c1-c1ccc(OC)cc1F	89%
N#Cc1cccc(Nc2c3c(nc4ccccc24)CCCC3)c1	85.5%
Cc1ccoc1C(=O)Nc1cccc(Oc2ccccc2)c1	137% (active)
CN1C=CC=C/C1=C1\SC(=S)N(Cc2ccccc2)C1=O	104%
CCOC(=O)C1CCN(c2ccc(C(=O)O)cc2[N+](=O)[O-])CC1	98.3%

Compound	activation (% of control)
CC(Oc1ccccc1F)C(=O)NN (stereo not drawn)	98%
CN1C(=O)c2ccc(NC(=O)C3CCCCC3)cc2C1=O	99.6%
CC(C)(C)c1ccc(/C=C/C(=O)Nc2ncccn2)cc1	138% (active)
COC(=O)c1ccc(NCC(=O)N2CCCCCC2)cc1	114%
Cc1ccc(NC(=S)NC(=O)c2ccc(-c3ccccc3)cc2)cc1	98.2%
COc1ccc(C2Nc3ccccc3C(=O)N2c2ccc(Cl)cc2)cc1Cn1cc([N+](=O)[O-])cn1 (stereo not drawn)	181% (active)
COC(=O)c1nc2ccccc2s1	103%
O=C(c1ccc(F)cc1)N1CCCC(c2nc(-c3cccs3)no2)C1 (stereo not drawn)	96.9%
CCNC(=S)NNC(=O)C1CCN(Cc2ccccc2)CC1	90.4%
CCCOc1ccc(NC(=O)C2OC3OC(C)(C)OC3C3OC(C)(C)OC23)cc1 (stereo not drawn)	95.5%
Cc1ccc(NC(=O)c2csc3c2CCCC3)cc1	176% (active)
COc1ccc(NC(=O)c2ccc(OC)cc2)cc1	140% (active)
CN(C)/C=C/C(=O)c1cnc2sccn2c1=O	105%
Cc1ccc(C(=O)COc2cccc(NC(=O)c3ccco3)c2)cc1	93.6%
Cc1ccccc1OCC(O)CN1CCN(c2ccccn2)CC1 (stereo not drawn)	104%
COC(=O)CSc1ccc2nnc(CCNS(=O)(=O)c3ccc(C)cc3)n2n1	96.4%
Nc1nc(NCCCN2CCOCC2)nc(Nc2ccccc2)c1[N+](=O)[O-]	103%
COc1ccc2nc(Nc3nc(-c4cc5ccccc5oc4=O)cs3)sc2c1	103%
COc1ccccc1N1CCN(C(=O)c2cc(-c3ccc(Br)cc3)on2)CC1	99.6%
Cn1c(SCc2c(F)cccc2Cl)nnc1-c1cnccn1	130% (active)
Cc1ccc(-n2c(C)cc(/C=C(\C#N)C(=O)NCC3CCCO3)c2C)cc1 (stereo not drawn)	140% (active)
COc1ccc(C(=O)NC2CCN(C(=S)Nc3ccccc3)CC2)cc1	88.7%
N#Cc1c(NC(=O)C2CCCO2)sc2c1CCCCC2 (stereo not drawn)	139% (active)
